The whole screen tested about 63,000 compounds, of which about 1,100 (1.7%) were called active.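 How the source made its calls: active means compounds whose percent cytotoxicity in the single-dose primary screen, scaled between solvent and toxic-drug controls, exceeds 50; inactive means the rest.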 Only a selection was taken, and actives are over-represented in it overall. Results with a measured potency or affinity are listed apart.
Assay: cytotoxicity in KRAS-transformed pancreatic duct cells, primary screen, cell-based, fluorescence, HTS (AID 431);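 further: 0% = DMSO solvent wells and 100% = doxorubicin-treated wells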
Conditions: HPDE-C7K KRASV12 cells, Alamar Blue viability, 48 h; at 10 µM; active compounds read high

Row | Compound | cytotoxicity
1 | O=C1c2ccccc2NC(c2ccc(F)cc2)N1Cc1ccco1 (stereo not drawn) | 2.1% (inactive)
2 | Cn1c(COc2ccccc2)nnc1SCC(=O)Nc1ccc2c(c1)OCO2 | 9.4% (inactive)
3 | Cc1ccc(NC(=O)Cn2c(=O)n(Cc3ccco3)c(=N)c3c4c(sc32)COC(C)(C)C4)cc1 | 23% (inactive)
4 | CCOC(=O)Oc1ccc2oc(=O)cc(C)c2c1 | 10.2% (inactive)
5 | CCCC(=O)c1ccc(N2CCN(C(=O)c3ccc(Br)cc3)CC2)c(F)c1 | -6.7% (inactive)
6 | CCC1CCCCN1C(=O)CSc1nc(N)c(NC(=O)c2ccco2)c(=O)[nH]1 (stereo not drawn) | -21.6% (inactive)
7 | N#Cc1nc(Cc2cccc3ccccc23)oc1NCc1ccco1 | 63.1% (active)
8 | O=C(Nc1nnc(-c2cccs2)o1)c1cccc(Oc2ccccc2)c1 | 35.3% (inactive)
9 | CCOc1ccc(C(=O)Nc2c3c(nn2-c2cccc(C)c2C)CS(=O)C3)cc1 (stereo not drawn) | -6.5% (inactive)
10 | Cc1ccc(C2(C(F)(F)F)NC(=O)N3CCCN=C3S2)cc1 (stereo not drawn) | -10.2% (inactive)
11 | O=C(c1ccc(F)cc1)c1ccc(N2CCCC2)cc1 | -11% (inactive)
12 | CCOc1ccc2[nH]c(O)c(NC(C)=O)c2c1 | -16.9% (inactive)
13 | CC1CCN(CCNC(=O)C2CCCN(S(=O)(=O)c3cccc4nonc34)C2)CC1 (stereo not drawn) | -4.5% (inactive)
14 | CCOC(=O)Cn1c(=O)n(Cc2ccco2)c(=O)c2ccc(C(=O)NCCc3ccccc3)cc21 | 7.3% (inactive)
15 | COC(=O)Cc1cc(=O)n(-c2nc3ccccc3[nH]2)[nH]1 | 4.2% (inactive)
16 | CCCCCCNC(=O)c1c(O)c2ccccc2[nH]c1=O | -1.5% (inactive)
17 | COc1ccc(-c2cc(C(F)F)n3ncc(C(=O)N4CCN(C(=O)c5ccco5)CC4)c3n2)cc1 | 5.6% (inactive)
18 | N#CCc1nc(CSc2nc3ccccc3o2)cs1 | -5.5% (inactive)
19 | CSC1=C(C#N)C2(CCCC2)C(C#N)=C(N)N1 | 30.6% (inactive)
20 | O=c1n(Cc2ccccc2Cl)c2sc3c(c2c2ncnn12)CCCC3 | -12.2% (inactive)
21 | COCCn1c(SCC(=O)Nc2ccccc2)nc2c1c(=O)[nH]c(=O)n2C | -3.2% (inactive)
22 | CCCCCc1cc(O)c2c(C)cc(=O)oc2c1 | 39.2% (inactive)
23 | OC(COCc1cccs1)CN1CCN(c2ccccn2)CC1 (stereo not drawn) | 2.8% (inactive)
24 | CCn1cc(C(=O)NCCc2ccccc2)c(=O)c2cc(F)c(N3CCN(C)CC3)cc21 | 50.5% (active)
25 | c1ccc2c(c1)oc1c(N3CCN(Cc4ccc5c(c4)OCO5)CC3)ncnc12 | 10.1% (inactive)

Row | Compound | cytotoxicity
26 | Cc1ccnc(SCCn2c(N3CCC(C)CC3)nc3c2c(=O)[nH]c(=O)n3C)n1 | 5.9% (inactive)
27 | Cc1nc2ccccn2c(=O)c1CCN1CCC(C(=O)c2ccc(F)cc2)CC1 | 10.8% (inactive)
28 | Cc1csc(NC(=O)C(Cc2ccccc2)n2cccc2)n1 (stereo not drawn) | 15% (inactive)
29 | O=C(O)CCc1cc(I)c(Oc2ccc(O)c(I)c2)c(I)c1 | 81.2% (active)
30 | CCc1nnc(NC(=O)CSc2nnc(CSc3nc(C)cc(C)n3)n2C)s1 | 10.6% (inactive)
31 | O=C(Nc1cnn(Cc2ccc(F)cc2)c1)c1cc2nc(-c3ccco3)cc(C(F)(F)F)n2n1 | 48.5% (inactive)
32 | COC(=O)c1ccccc1S(=O)(=O)N(Cc1ccco1)Cc1cc2cc(OC)ccc2[nH]c1=O | -1.7% (inactive)
33 | Cc1cc(Nc2ccc(Br)cc2F)n2nc(C)nc2n1 | 3.9% (inactive)
34 | CCOc1cccc(-c2nnc3sc(COc4ccc(Cl)cc4)nn23)c1 | 24.5% (inactive)
35 | CCOc1ccc(-c2nnn(CC(=O)Nc3cc(OC)cc(OC)c3)n2)cc1OCC | -1.3% (inactive)
36 | On1cnnc1-c1ccccc1 | -12.7% (inactive)
37 | COc1ccc(OC)c(NC(=O)CN(c2ccc(C)cc2)S(=O)(=O)c2c(C)noc2C)c1 | 1.7% (inactive)
38 | COc1cc(C2=NOC(C(=O)NCc3ccco3)C2)cc(OC)c1OC (stereo not drawn) | 10.5% (inactive)
39 | COc1cccc(NC(=O)COC(=O)c2cccnc2)c1 | -8.8% (inactive)
40 | Cc1ccc(Cn2c(CN3CC(C)OC(C)C3)nc3c2c(=O)n(C)c(=O)n3C)cc1 (stereo not drawn) | -6.7% (inactive)
41 | COc1ccccc1N1C(=O)C2C3C=CC(C3)C2(C)C1=O (stereo not drawn) | -3.4% (inactive)
42 | COC(=O)C1C(=O)c2c([nH]c(C(=O)OCCOC(C)C)c2C)CC1C (stereo not drawn) | -0.2% (inactive)
43 | COc1cc(C)c(C#N)c(OC)n1 | 0% (inactive)
44 | Cc1cc(NCCCN2CCOCC2)n2ncc(-c3ccc(Cl)cc3)c2n1 | 23.7% (inactive)
45 | Cc1oc2cc(O)ccc2c(=O)c1-c1cnn(-c2ccccc2)c1 | 22.6% (inactive)
46 | Cc1cccn2c(=O)c3cc(C(=O)N4CCc5ccccc54)n(C)c3nc12 | 1.3% (inactive)
47 | C=CCn1c(C)cc(C(=O)CSc2nnc(NCc3ccccc3)s2)c1C | 64.7% (active)
48 | O=S(=O)(c1ccc(-c2ccccc2)cc1)N1CCOCC1 | 3.5% (inactive)
49 | Oc1ccccc1-c1cc(C(F)(F)C(F)F)[nH]n1 | -5.1% (inactive)
50 | O=CN1Cc2[nH]c3ccccc3c2N(c2ccc(Cl)cc2)C1=O | -0.4% (inactive)

Row | Compound | cytotoxicity
51 | Cc1ccc(/C(O)=C2\C(=O)C(=O)N(c3cc(C)on3)C2c2cccc(Cl)c2)cc1 (stereo not drawn) | 55.9% (active)
52 | Cc1ccccc1Cn1ccc(NC(=O)c2cnn3c(C(F)(F)F)cc(-c4ccco4)nc23)n1 | 42.2% (inactive)
53 | CCOC(=O)c1sc(NC(=O)c2ccco2)nc1-c1ccccc1 | -7.2% (inactive)
54 | COc1ccc(OC)c(Nc2nc(-c3ccc(O)c(O)c3)cs2)c1 | 59.5% (active)
55 | NS(=O)(=O)c1ccc(S(=O)(=O)N(Cc2ccccc2F)CC2CCCO2)cc1 (stereo not drawn) | 4% (inactive)
56 | COc1cccc(-c2nnc(NC(C)=O)o2)c1 | 9.5% (inactive)
57 | Cn1c(N)c(C(=O)NCc2ccccc2)sc1=S | -2% (inactive)
58 | CCCCC(=O)Nc1nc(C)c(C(C)=O)s1 | -0.2% (inactive)
59 | CCCCCOc1ccc(OC(=O)c2ccncc2)cc1 | -0.5% (inactive)
60 | Clc1ccc(NC2=NCCC2)cc1Cl | -1.4% (inactive)
61 | CC(C)CN(CC(C)C)S(=O)(=O)N1CCC(C(=O)NCCN2CCOCC2)CC1 | -24.9% (inactive)
62 | C=CCNc1nc(-c2sc(NC(C)=O)nc2C)cs1 | 33% (inactive)
63 | COc1ccc(/C(O)=C2/C(=O)C(=O)N(CCN(C)C)C2c2ccccn2)cc1OC (stereo not drawn) | -9.5% (inactive)
64 | Cc1nc(Nc2ccc(F)cc2)[nH]c(=O)c1CCC(C)C | 66.2% (active)
65 | CCOC(=O)N1CCC(NC(=O)c2cc(C(=O)Nc3cccc(OC)c3)ccc2CO)CC1 | 1.1% (inactive)
66 | CN1CC2=Cc3ccccc3OC23Oc2ccccc2C=C3C1 | 60.6% (active)
67 | CCCCOC(=O)CSc1nc(N)c(C#N)c(-c2ccc(OC)cc2)c1C#N | -26.1% (inactive)
68 | COCCn1c(SCC(=O)Nc2ncc(C)s2)nc2sc3c(c2c1=O)CCC3 | 14.3% (inactive)
69 | Cc1ccc2c(CC(=O)NCc3ccco3)coc2c1C | 73.2% (active)
70 | FC(F)(F)c1cc(-c2ccco2)nc(NCc2ccco2)n1 | -0.2% (inactive)
71 | Cn1nc(-c2ccc(N3CCCCC3)c(NC(=O)c3ccco3)c2)c2ccccc2c1=O | 57.8% (active)
72 | COc1ccc(NC(=O)CN(c2ccccc2)S(=O)(=O)N(C)C)cc1OC | -4.2% (inactive)
73 | CCC(c1nnnn1C(C)(C)C)N1CCN(c2cc(Cl)ccc2C)CC1 (stereo not drawn) | -6.4% (inactive)
74 | COc1ccc(C2C(C(C)=O)=C(C)N=c3s/c(=C/c4ccc5c(c4)OCO5)c(=O)n32)cc1 (stereo not drawn) | -10.1% (inactive)
75 | COc1ccc(OCc2nn3c(-c4ccccn4)nnc3s2)cc1 | 4% (inactive)

Row | Compound | cytotoxicity
76 | CCCCn1c(=N)n(CC(O)COc2cccc(C)c2)c2ccccc21 (stereo not drawn) | 50.9% (active)
77 | CN1CCN(S(=O)C23CC4CC(CC(C4)C2)C3)CC1 (stereo not drawn) | -18.9% (inactive)
78 | COc1ccc(OC)c(C2C=C(c3ccc(C)c(C)c3)Nc3nnnn32)c1 (stereo not drawn) | 6% (inactive)
79 | Cn1nnnc1Sc1ncnc2scc(-c3ccccc3)c12 | 11.1% (inactive)
80 | O=C(CCC1COc2ccccc2O1)Nc1ncccc1O (stereo not drawn) | -11.8% (inactive)
81 | O=C(c1ccco1)N1CCN(c2ncnc3c2cnn3-c2ccccc2)CC1 | -0.8% (inactive)
82 | CCOC(=O)CSC1=C(C#N)C(c2ccccc2OC)CC(=O)N1 (stereo not drawn) | 30.7% (inactive)
83 | CCN(CC)S(=O)(=O)c1ccc(OCC(=O)NCc2ccccc2)cc1 | 7.9% (inactive)
84 | COC(=O)c1c(C(=O)OC)c2n(c1C)Cc1ccccc1C2 | 3% (inactive)
85 | COc1cccc(-c2nc(-c3ccc(NC(=O)c4cccnc4)cc3)no2)c1 | 44.3% (inactive)
86 | COc1cccc(-c2nc(NCCN3CCOCC3)c3ccccc3n2)c1O | 53.1% (active)
87 | CC1=C(C#N)C(C)C2=C(CC(C)(C)CC2=O)N1 (stereo not drawn) | -3.6% (inactive)
88 | Cc1ccc(NC(=O)CSc2nnc(-c3ccco3)c(-c3ccco3)n2)cc1 | 90.7% (active)
89 | Cc1cc(C)c2nc(SCC(=O)N3CCCCC3)c(C#N)cc2c1 | 2.7% (inactive)
90 | COCCOC(=O)C1=C(C)NC2=C(C(=O)CCC2)C1c1ccc(N(C)C)cc1 (stereo not drawn) | 3% (inactive)
91 | CCOC(=O)c1c(-c2cccs2)csc1NC(=O)CN1CC(C)OC(C)C1 (stereo not drawn) | 60.6% (active)
92 | Cc1ccc(C(=O)Nc2ncc(Cc3ccccc3)s2)o1 | 51.3% (active)
93 | CC(C)OCCCNC(=O)CN1C(=O)CC(C)(C)S(=O)(=O)c2ccccc21 | 3.7% (inactive)
94 | CC1CCCCN1S(=O)(=O)c1ccc2c(c1)oc(=O)n2CC(=O)O (stereo not drawn) | -0.1% (inactive)
95 | COc1cc(C(=O)O)ccc1OC(C)=O | -2.6% (inactive)
96 | CC(=O)N1CCN(c2ccc(Nc3nc(C)nc4c3oc3ccccc34)cc2)CC1 | -3.4% (inactive)
97 | CCCCn1c(NC(=O)c2ccc(F)cc2)c(C#N)c2nc3ccccc3nc21 | 87.7% (active)
98 | CCOC(=O)c1[nH]c2ccc(OC)cc2c1NC(=O)C(C)N1CCSCC1 (stereo not drawn) | 31.2% (inactive)
